What is called AC50 is the midpoint of the concentration-response curve, whichever way the signal moves.

The source made the active and inactive calls. The calls were made as follows: active = hit-call score of the fitted dose curve at least 0.9, where 1 is the maximum; inactive = score below 0.9.

27 compounds from PubChem BioAssay (EPA / NIEHS) can be followed below.

Read-out in one experiment: not listed separately
In words: BSK_LPS_PGE2: BioMAP Diversity Plus: LPS Assay for Prostaglandin E2 (PGE2) Biomarker Activity (AID 2283082).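 As to AC50: secreted prostaglandin E2 measured by ELISA in LPS-stimulated co-culture.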 The settings on record: primary human HUVEC with PBMC; actives raise or lower the signal. Put shortly: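 ELISA read-out of PGE2 from human umbilical vein endothelial cells co-cultured with peripheral blood mononuclear cells under LPS, 24 h post-dose. Gain or loss of signal scored relative to DMSO baseline.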
Consider `O=C(O)COc1nc(Cl)c(Cl)cc1Cl`, for which the result was inactive.

For `N#Cc1nn(-c2c(Cl)cc(C(F)(F)F)cc2Cl)c(N)c1S(=O)C(F)(F)F` (stereo not given), the result was inactive.

Turning to `CC(C)Oc1cc(-n2nc(C(C)(C)C)oc2=O)c(Cl)cc1Cl`, the outcome was inactive.

With `CCOP(=S)(OCC)SCn1c(=O)oc2cc(Cl)ccc21`, the AC50 is 13.5 µM (active).

With `CCCC1COC(Cn2cncn2)(c2ccc(Cl)cc2Cl)O1` (stereo not given), the AC50 is 6.44 µM (active).

Take `COC(=O)C=C(C)OP(=O)(OC)OC`: the half-maximal activity concentration (AC50) was 0.37 µM (active).

For `CCNc1nc(Cl)nc(NCC)n1`, the outcome was inactive.

On to `COc1ccc(C(c2ccc(OC)cc2)C(Cl)(Cl)Cl)cc1`, for which the outcome was inactive.

In the case of `CCOC(=O)C(Cl)Cc1cc(-n2nc(C)n(C(F)F)c2=O)c(F)cc1Cl` (stereo not given), the outcome was inactive.

As for `CCc1nn(C)c(C(=O)NCc2ccc(C(C)(C)C)cc2)c1Cl`, the AC50 was 3.97 µM (active).

Turning to `N#CC(CCc1ccc(Cl)cc1)(Cn1cncn1)c1ccccc1` (stereo not given), the AC50 was 3.75 µM (active).

For `CN(C)C(=S)SSC(=S)N(C)C`, the AC50 is 4.51 µM (active).

As for `CNC(=S)S`, the half-maximal activity concentration (AC50) is 8.25 µM (active).

In the case of `CON(C)C(=O)Nc1ccc(Cl)c(Cl)c1`, the AC50 was 6.39 µM (active).

In the case of `Cc1ccc(-c2c(Cl)nc(C#N)n2S(=O)(=O)N(C)C)cc1`, the AC50 is 30 µM (active).

For `COc1nc(NC(C)C)nc(NC(C)C)n1`, the result was inactive.

On to `CC(C)(C)c1ccc(CSc2cnn(C(C)(C)C)c(=O)c2Cl)cc1`, for which the result was inactive.

In the case of `COC(=O)N(OC)c1ccccc1COc1ccn(-c2ccc(Cl)cc2)n1`, the concentration at half-maximal activity (AC50) is 0.215 µM (active).

On to `N#Cc1cc(Br)c(O)c(Br)c1`, for which the outcome was inactive.

In the case of `COP(=S)(OC)Oc1nc(Cl)c(Cl)cc1Cl`, the AC50 was 26.7 µM (active).

As to `CCCCNC(=O)n1c(NC(=O)OC)nc2ccccc21`, the result was inactive.

In the case of `CC(Oc1ccc(Cl)cc1Cl)C(=O)O` (stereo not given), the outcome was inactive.

Take `O=C(Nc1ccccc1)Nc1ccnc(Cl)c1`: the AC50 is 6.08 µM (active).

Take `CC1=C(C(=O)Nc2ccccc2)SCCO1`: the AC50 is 8.8 µM (active).

In the case of `CCOc1cc(Oc2ccc(C(F)(F)F)cc2Cl)ccc1[N+](=O)[O-]`, the outcome was inactive.

As to `Fc1ccc(Oc2ccnc3cc(Cl)cc(Cl)c23)cc1`, the half-maximal activity concentration (AC50) was 8.77 µM (active).

Regarding `CCCCC(CC)COC(=O)c1ccccc1C(=O)OCC(CC)CCCC` (stereo not given), the outcome was inactive.

Read-out in the next experiment: Macrophage colony-stimulating factor (MCSF), CSF1 (gene 1435)
The experiment can be described thus: BSK_LPS_MCSF: BioMAP Diversity Plus: LPS Assay for Macrophage colony-stimulating factor (MCSF) Biomarker Activity (AID 2283083). The settings on record: primary human HUVEC with PBMC; actives raise or lower the signal. The essentials:
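Bidirectional fit versus DMSO of ELISA-measured M-CSF in co-cultured human umbilical vein endothelial cells and PBMC, sampled 24 h after dosing.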
For the compound `O=C(O)COc1nc(Cl)c(Cl)cc1Cl`, the result was inactive.

With `N#Cc1nn(-c2c(Cl)cc(C(F)(F)F)cc2Cl)c(N)c1S(=O)C(F)(F)F` (stereo not given), the concentration at half-maximal activity (AC50) is 20 µM (active).

In the case of `CC(C)Oc1cc(-n2nc(C(C)(C)C)oc2=O)c(Cl)cc1Cl`, the half-maximal activity concentration (AC50) is 32.7 µM (active).

For `CCOP(=S)(OCC)SCn1c(=O)oc2cc(Cl)ccc21`, the AC50 is 11.1 µM (active).

Take `COC(=O)C=C(C)OP(=O)(OC)OC`: the outcome was inactive.

On to `CCNc1nc(Cl)nc(NCC)n1`, for which the result was inactive.

Regarding `COc1ccc(C(c2ccc(OC)cc2)C(Cl)(Cl)Cl)cc1`, the AC50 is 20 µM (active).

For `CCOC(=O)C(Cl)Cc1cc(-n2nc(C)n(C(F)F)c2=O)c(F)cc1Cl` (stereo not given), the outcome was inactive.

On to `CCc1nn(C)c(C(=O)NCc2ccc(C(C)(C)C)cc2)c1Cl`, for which the AC50 is 13.4 µM (active).

With `N#CC(CCc1ccc(Cl)cc1)(Cn1cncn1)c1ccccc1` (stereo not given), the result was inactive.

Consider `CN(C)C(=S)SSC(=S)N(C)C`, for which the AC50 is 14.8 µM (active).

For `CNC(=S)S`, the AC50 is 9.92 µM (active).

For `CON(C)C(=O)Nc1ccc(Cl)c(Cl)c1`, the AC50 is 7.53 µM (active).

For the compound `Cc1ccc(-c2c(Cl)nc(C#N)n2S(=O)(=O)N(C)C)cc1`, the concentration at half-maximal activity (AC50) was 31.5 µM (active).

Take `COc1nc(NC(C)C)nc(NC(C)C)n1`: the outcome was inactive.

As to `CC(C)(C)c1ccc(CSc2cnn(C(C)(C)C)c(=O)c2Cl)cc1`, the half-maximal activity concentration (AC50) was 9.19 µM (active).

Consider `COC(=O)N(OC)c1ccccc1COc1ccn(-c2ccc(Cl)cc2)n1`, for which the AC50 is 14.1 µM (active).

Consider `N#Cc1cc(Br)c(O)c(Br)c1`, for which the AC50 is 4.08 µM (active).

For the compound `COP(=S)(OC)Oc1nc(Cl)c(Cl)cc1Cl`, the result was inactive.

As to `CCCCNC(=O)n1c(NC(=O)OC)nc2ccccc21`, the outcome was inactive.

On to `CC(Oc1ccc(Cl)cc1Cl)C(=O)O` (stereo not given), for which the outcome was inactive.

Take `O=C(Nc1ccccc1)Nc1ccnc(Cl)c1`: the result was inactive.

As for `CC1=C(C(=O)Nc2ccccc2)SCCO1`, the result was inactive.

Take `CCOc1cc(Oc2ccc(C(F)(F)F)cc2Cl)ccc1[N+](=O)[O-]`: the AC50 was 5.45 µM (active).

Turning to `Fc1ccc(Oc2ccnc3cc(Cl)cc(Cl)c23)cc1`, the AC50 was 18.7 µM (active).

`CCCCC(CC)COC(=O)c1ccccc1C(=O)OCC(CC)CCCC` (stereo not given): the half-maximal activity concentration (AC50) is 4.51 µM (active).

Read-out in a further experiment: Tissue Factor, F3 (gene 2152)
In words: BSK_LPS_TissueFactor: BioMAP Diversity Plus: LPS Assay for Tissue Factor Biomarker Activity (AID 2283084). The settings on record: primary human HUVEC with PBMC; actives raise or lower the signal. The essentials:
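Read-out: CD142 ELISA, 24 h. System: LPS-driven human endothelial/PBMC co-culture. Analysis: up- or down-signal fitted against DMSO.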
In the case of `O=C(O)COc1nc(Cl)c(Cl)cc1Cl`, the outcome was inactive.

With `N#Cc1nn(-c2c(Cl)cc(C(F)(F)F)cc2Cl)c(N)c1S(=O)C(F)(F)F` (stereo not given), the result was inactive.

For `CC(C)Oc1cc(-n2nc(C(C)(C)C)oc2=O)c(Cl)cc1Cl`, the outcome was inactive.

`CCOP(=S)(OCC)SCn1c(=O)oc2cc(Cl)ccc21`: the outcome was inactive.

Take `CCCC1COC(Cn2cncn2)(c2ccc(Cl)cc2Cl)O1` (stereo not given): the result was inactive.

As to `COC(=O)C=C(C)OP(=O)(OC)OC`, the outcome was inactive.

As to `CCNc1nc(Cl)nc(NCC)n1`, the result was inactive.

On to `COc1ccc(C(c2ccc(OC)cc2)C(Cl)(Cl)Cl)cc1`, for which the result was inactive.

`CCOC(=O)C(Cl)Cc1cc(-n2nc(C)n(C(F)F)c2=O)c(F)cc1Cl` (stereo not given): the result was inactive.

In the case of `CCc1nn(C)c(C(=O)NCc2ccc(C(C)(C)C)cc2)c1Cl`, the AC50 was 20 µM (active).

Regarding `N#CC(CCc1ccc(Cl)cc1)(Cn1cncn1)c1ccccc1` (stereo not given), the result was inactive.

Consider `CN(C)C(=S)SSC(=S)N(C)C`, for which the AC50 was 14.5 µM (active).

As to `CNC(=S)S`, the result was inactive.

`CON(C)C(=O)Nc1ccc(Cl)c(Cl)c1`: the outcome was inactive.

Turning to `Cc1ccc(-c2c(Cl)nc(C#N)n2S(=O)(=O)N(C)C)cc1`, the result was inactive.

`COc1nc(NC(C)C)nc(NC(C)C)n1`: the result was inactive.

On to `CC(C)(C)c1ccc(CSc2cnn(C(C)(C)C)c(=O)c2Cl)cc1`, for which the outcome was inactive.

With `COC(=O)N(OC)c1ccccc1COc1ccn(-c2ccc(Cl)cc2)n1`, the outcome was inactive.

`N#Cc1cc(Br)c(O)c(Br)c1`: the outcome was inactive.

Turning to `COP(=S)(OC)Oc1nc(Cl)c(Cl)cc1Cl`, the concentration at half-maximal activity (AC50) is 25.3 µM (active).

Consider `CCCCNC(=O)n1c(NC(=O)OC)nc2ccccc21`, for which the result was inactive.

As to `CC(Oc1ccc(Cl)cc1Cl)C(=O)O` (stereo not given), the result was inactive.

`O=C(Nc1ccccc1)Nc1ccnc(Cl)c1`: the outcome was inactive.

For `CC1=C(C(=O)Nc2ccccc2)SCCO1`, the outcome was inactive.

Regarding `CCOc1cc(Oc2ccc(C(F)(F)F)cc2Cl)ccc1[N+](=O)[O-]`, the result was inactive.

Regarding `Fc1ccc(Oc2ccnc3cc(Cl)cc(Cl)c23)cc1`, the half-maximal activity concentration (AC50) was 32.3 µM (active).

With `CCCCC(CC)COC(=O)c1ccccc1C(=O)OCC(CC)CCCC` (stereo not given), the result was inactive.
